The source of these data is a collection of fitness landscapes (doi:10.1016/j.celrep.2020.107928).

Over roughly 81,000 sequences, “one-hybrid fitness for binding parS DNA” has its median near -0.17; the highest 2% begin near 0.51. The sample holds the highest values, similar sequences and a random draw of the others, so the mix is not that of the screen.

To fix the notation:
B1: Caulobacter ParB omega fusion; a variant is named by its letters at X, in order, B8GW30 (parent)
chain: MESVVVGEPGMSEGRRGLGRGLSALLGEVDAAPAQAPGEQLGGSREAPIEILQRNPDQPRRTFREEDLEDLSNSIREKGVLQPILVRPSPDTAGEYQIVAGERAWRAAQRAGLKTVPIMVRELDDLAVLEIGIIENVQRADLNVLEEALSYKVLMEKFERTQENIAQTIGKSXSHVANXMRLLXLPDEVQSYLVSGELTAXHARAIAAAADPVALAKQIIEGGLSVRETEALARKAPNLSAGKSKGGRPPRVKDTDTQALESDLSSVLGLDVSIDHRGSTGTLTITYATLEQLDDLCNRLTRGI

Variants of B1 are the subject of this test. As to the kind of experiment: one-hybrid fitness for binding parS DNA (scaled: cognate 1, non-cognate 0); higher = stronger binding. The settings on record: with parS DNA site. The procedure, abridged:
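Fitness is the rescaled log change in variant-to-wild-type read ratio, measured by Illumina sequencing of plasmids before and after bacterial one-hybrid selection. The scale puts cognate at 1 and non-cognate at 0. Selection of Caulobacter ParB libraries, four specificity codons randomised, took place in E. coli USO with a HIS3 reporter, site 19 bp from the promoter, over 48 hours at 37°C on M9-minus-histidine with 0.1 mM IPTG and 5 mM 3-AT.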
As for QLTV, the “one-hybrid fitness for binding parS DNA” value was ≤ 0.2.
The result for RLQW reads 0.245.
The same measure for SPHY: ≤ 0.2.
KVAV: the “one-hybrid fitness for binding parS DNA” value was ≤ 0.2.
The result for NKDH reads ≤ 0.2; that for AYAS, ≤ 0.2.
The same measure for MADT: ≤ 0.2.
On to LSCT, for which the “one-hybrid fitness for binding parS DNA” value was ≤ 0.2.
The result for DASA reads ≤ 0.2; that for NTSA, ≤ 0.2; that for RSSA, 0.583.
The same measure for RTSA: 0.591.
The same measure for RDSA: ≤ 0.2.
Consider RASA, for which the “one-hybrid fitness for binding parS DNA” value was 0.595.
As for NASA, the “one-hybrid fitness for binding parS DNA” value is ≤ 0.2.
The result for RPSA reads ≤ 0.2; that for RGSA, 0.399.
The result for RWSA reads 0.429.
The same measure for DTSA: ≤ 0.2; for RCSA: 0.575.
Regarding CEWG, the “one-hybrid fitness for binding parS DNA” value was ≤ 0.2.
The result for PPVE reads ≤ 0.2; that for RGTE, ≤ 0.2.
On to VPLK, for which the “one-hybrid fitness for binding parS DNA” value was ≤ 0.2.
The result for LSLN reads ≤ 0.2; that for KMRA, ≤ 0.2.
Turning to APLY, the “one-hybrid fitness for binding parS DNA” value was ≤ 0.2.
For the variant YCRA, the “one-hybrid fitness for binding parS DNA” value is ≤ 0.2.
The same measure for PHDR: ≤ 0.2; for INAG: ≤ 0.2; for SFSA: ≤ 0.2.
With RLSA, the “one-hybrid fitness for binding parS DNA” value was 0.587.
The same measure for DHSA: ≤ 0.2; for RFSA: 0.572; for RHSA: 0.515.
The result for NMSA reads ≤ 0.2; that for RESA, ≤ 0.2.
The result for RMSA reads 0.59; that for DLSA, ≤ 0.2; that for CFSA, ≤ 0.2.
Consider QQWL, for which the “one-hybrid fitness for binding parS DNA” value was ≤ 0.2.
The same measure for HSTQ: ≤ 0.2.
The result for QIPS reads ≤ 0.2; that for NIHV, ≤ 0.2.
As to LAFG, the “one-hybrid fitness for binding parS DNA” value is ≤ 0.2.
The same measure for NNTV: ≤ 0.2.
The same measure for SRTI: ≤ 0.2; for LHLI: ≤ 0.2.
The same measure for FTFT: ≤ 0.2; for RKFD: ≤ 0.2; for RKAT: 0.818.
Regarding RKFH, the “one-hybrid fitness for binding parS DNA” value was determined as 0.211.
As to RKFT, the “one-hybrid fitness for binding parS DNA” value was 0.771.
The same measure for RKAR: ≤ 0.2; for RKAK: ≤ 0.2.
The same measure for TVYC: ≤ 0.2; for QLDE: ≤ 0.2.
In the case of GTYL, the “one-hybrid fitness for binding parS DNA” value is ≤ 0.2.
The result for RKIA reads 0.451; that for RKYA, 0.579; that for RKSA, 0.717.
The same measure for RKQA: 0.712.
The same measure for NKHA: ≤ 0.2; for RKPA: 0.223.
Turning to RKHA, the “one-hybrid fitness for binding parS DNA” value turned out to be 0.67.
The result for AYMW reads ≤ 0.2; that for WTLN, ≤ 0.2.
The same measure for CKRT: ≤ 0.2; for VEKG: ≤ 0.2; for ALQI: ≤ 0.2.
The same measure for MAKW: ≤ 0.2; for GFDC: ≤ 0.2; for WTHF: ≤ 0.2.
With RKLA, the “one-hybrid fitness for binding parS DNA” value was 0.547.
Regarding RKRA, the “one-hybrid fitness for binding parS DNA” value was 0.774.
The result for RKGA reads 0.694.
The same measure for NKRA: ≤ 0.2.
The same measure for QRWL: ≤ 0.2.
For the variant LNLV, the “one-hybrid fitness for binding parS DNA” value is ≤ 0.2.
The result for PQAL reads ≤ 0.2; that for PVGY, ≤ 0.2.
The same measure for PLAI: ≤ 0.2; for RIYW: 0.296; for SVKA: ≤ 0.2.
As to RVVA, the “one-hybrid fitness for binding parS DNA” value came to 0.565.
As to DVKA, the “one-hybrid fitness for binding parS DNA” value is ≤ 0.2.
For RVKA, the “one-hybrid fitness for binding parS DNA” value stood at 0.756.
The same measure for DVVA: ≤ 0.2.
Take NVVA: the “one-hybrid fitness for binding parS DNA” value is ≤ 0.2.
On to ALNW, for which the “one-hybrid fitness for binding parS DNA” value was ≤ 0.2.
On to ACFK, for which the “one-hybrid fitness for binding parS DNA” value is ≤ 0.2.
The result for PSMV reads ≤ 0.2; that for RCIA, 0.551.
For the variant RTIA, the “one-hybrid fitness for binding parS DNA” value was determined as 0.542.
The same measure for RMIA: 0.537.
The same measure for RWIA: 0.295; for RPIA: ≤ 0.2; for RMPA: 0.393.
RLIA: the “one-hybrid fitness for binding parS DNA” value came to 0.592.
The same measure for RTPA: 0.363; for RSIA: 0.474; for RLPA: 0.376.
The same measure for VHRF: ≤ 0.2; for NYLC: ≤ 0.2.
The result for ALEW reads ≤ 0.2; that for NIYW, ≤ 0.2; that for RRNY, 0.727.
As for RAYY, the “one-hybrid fitness for binding parS DNA” value came to 0.501.
The result for RRRY reads 0.812; that for RARY, 0.552; that for RCQY, 0.493.
The result for RRDY reads 0.289.
The result for RMQY reads 0.546; that for RRFY, 0.274; that for RADY, 0.389.
For RPQY, the “one-hybrid fitness for binding parS DNA” value is ≤ 0.2.
For the variant RCNY, the “one-hybrid fitness for binding parS DNA” value is 0.482.
The same measure for RRYY: 0.28.
Turning to AECV, the “one-hybrid fitness for binding parS DNA” value was ≤ 0.2.
The result for GPSG reads ≤ 0.2.
The same measure for TNDG: ≤ 0.2; for LTTC: ≤ 0.2.
The same measure for SCLR: ≤ 0.2; for VNDE: ≤ 0.2; for FAPS: ≤ 0.2.
As for LNVW, the “one-hybrid fitness for binding parS DNA” value is ≤ 0.2.
The result for RNEL reads ≤ 0.2; that for RLRY, 0.645.
The same measure for RFYY: 0.383; for RSDY: 0.352.
With RFDY, the “one-hybrid fitness for binding parS DNA” value worked out at 0.443.
The same measure for RFRY: 0.533.
The same measure for RSGY: 0.482.
On to RLDY, for which the “one-hybrid fitness for binding parS DNA” value was determined as 0.451.
On to RPGY, for which the “one-hybrid fitness for binding parS DNA” value was ≤ 0.2.
The result for RSYY reads 0.457; that for RLYY, 0.497.
The same measure for RSRY: 0.55.
The result for RTGY reads 0.593.
Take RRGE: the “one-hybrid fitness for binding parS DNA” value is ≤ 0.2.
Turning to LRQS, the “one-hybrid fitness for binding parS DNA” value is ≤ 0.2.
On to LLPK, for which the “one-hybrid fitness for binding parS DNA” value was ≤ 0.2.
Turning to ALSN, the “one-hybrid fitness for binding parS DNA” value is ≤ 0.2.
The same measure for RMRY: 0.777.
The same measure for RCYY: 0.472; for RTRY: 0.828; for RIRY: 0.617.
The result for RPRY reads ≤ 0.2.
As for RCRY, the “one-hybrid fitness for binding parS DNA” value worked out at 0.695.
The same measure for RMIY: 0.467; for RIYY: 0.475; for RTLY: 0.495.
The same measure for RIAY: 0.484.
